Source: the supplement of paper PMC13380429

What was measured:
[1] = test system: Vero E6 infected with SARS-CoV-2; assay: morphology score (similarity to uninfected cells); higher = more like uninfected cells; conditions: 24 h
[2] = test system: Vero E6 infected with SARS-CoV-2; assay: SARS-CoV-2 infection rate relative to infected DMSO; higher = more infection, active = 60 or less; conditions: 24 h

SMILES	morphology score [1]	SARS-CoV-2 infection rate [2]
CCc1cc(C(N)=S)ccn1 [ethionamide] (10 µM)	0.155	102% (inactive)
CCNC(=O)CC[C@H](N)C(=O)O [L-theanine] (10 µM)	0.0421	102% (inactive)
Cc1ccc2c(c1CCC(=O)O)CC[C@@H](NS(=O)(=O)c1ccc(Cl)cc1)C2 [terutroban] (10 µM)	0.115	112% (inactive)
CC(=O)[C@H]1CC[C@H]2[C@@H]3CC[C@H]4C[C@H](O)CC[C@]4(C)[C@H]3CC[C@]12C [allopregnanolone] (10 µM)	0.0997	103% (inactive)
C[C@@H](c1ccc2nccn2c1)n1nnc2ncc(-c3cnn(C)c3)nc21 [savolitinib] (10 µM)	-0.18	104% (inactive)
NC(=O)c1ccc(I)c([N+](=O)[O-])c1 [iniparib] (10 µM)	0.0662	106% (inactive)
COc1ccc(CNC(=O)c2cc(-c3cncc(C)c3)ncc2-c2nccs2)nc1OC (10 µM)	-0.0112	100% (inactive)
CC(=O)OC[C@H](N)C(=O)O [O-acetyl-L-serine] (10 µM)	0.0719	88% (inactive)
CNC(=O)c1cccc(-c2ccc3c(N4CCOC[C@@H]4C)nc(N4CCOC[C@@H]4C)nc3n2)c1 (10 µM)	-0.219	108% (inactive)
CCNC(=O)N1CCN(CCCC(c2ccc(F)cc2)c2ccc(F)cc2)CC1 [amperozide] (10 µM)	-0.101	108% (inactive)
CNS(=O)(=O)Cc1ccc2[nH]cc(CCN(C)C)c2c1 [sumatriptan] (10 µM)	0.205	98% (inactive)
CC[N+](CC)(CC(=O)Nc1c(C)cccc1C)Cc1ccccc1 [denatonium-benzoate] (10 µM)	0.144	116% (inactive)
O=C(N[C@H](Cc1ccccc1)C(=O)O)c1sc2cc(F)ccc2c1Cl (10 µM)	0.16	79.5% (inactive)
C=CC(=O)N1CCC(Oc2cc3c(Nc4ccc(Cl)c(Cl)c4F)ncnc3cc2OC)CC1 [poziotinib] (10 µM)	-0.0962	108% (inactive)
Cc1ccccc1C(=O)Nc1ccc(C(=O)N2CCCC(O)c3cc(Cl)ccc32)c(C)c1 (stereo unspecified) [tolvaptan] (10 µM)	0.0857	120% (inactive)
CN1CCN(c2ncc(-c3cc(Cl)cc(Cl)c3Cl)c(N)n2)CC1 [sipatrigine] (10 µM)	0.204	82% (inactive)
C=C1/C(=C\C=C2/CCC[C@]3(C)[C@@H]([C@H](C)CCCC(C)C)CC[C@@H]23)C[C@@H](O)C[C@@H]1O [alfacalcidol] (10 µM)	0.0852	98% (inactive)
O=C(/C=C\n1cnc(-c2cc(C(F)(F)F)cc(C(F)(F)F)c2)n1)NNc1cnccn1 [selinexor] (10 µM)	-0.235	106% (inactive)
COc1ccc(-c2coc3cc(O)cc(O)c3c2=O)cc1 [4-methylgenistein] (10 µM)	0.139	103% (inactive)
Cc1cc(=O)oc2c(C=O)c(O)ccc12 (10 µM)	0.206	106% (inactive)

SMILES	morphology score [1]	SARS-CoV-2 infection rate [2]
Cn1cnc([N+](=O)[O-])c1Sc1ncnc2[nH]cnc12 [azathioprine] (10 µM)	0.172	95.5% (inactive)
O=C(O)CC/C=C\C[C@@H]1CO[C@H](c2ccccc2Cl)O[C@@H]1c1ccccc1O (racemic) (10 µM)	-0.000999	106% (inactive)
COc1cc(/C=C/C(=O)O)ccc1O [ferulic-acid] (10 µM)	-0.0443	110% (inactive)
CCN(CC)CCOc1ccc(/C(=C(\Cl)c2ccccc2)c2ccccc2)cc1 [clomifene] (0.833333 µM)	0.172	96.5% (inactive)
C=CCN1CC[C@]23c4c5ccc(O)c4O[C@H]2C(=O)CC[C@@]3(O)[C@H]1C5 (10 µM)	-0.209	114% (inactive)
CCC(=O)OCC(=O)[C@@]1(OC(=O)CC)[C@H](C)C[C@H]2[C@H]3[C@H]([C@@H](O)C[C@@]21C)[C@@]1(C)C=CC(=O)C=C1C[C@H]3Cl [alclometasone-dipropionate] (10 µM)	0.139	98% (inactive)
OCc1ccccc1O[C@@H]1O[C@H](CO)[C@@H](O)[C@H](O)[C@H]1O [salicin] (10 µM)	0.153	99% (inactive)
Cc1nnc(-c2ccc3occ(-c4ccc([S+](C)[O-])cc4)c3c2)o1 (stereo unspecified) (10 µM)	-0.00242	92.5% (inactive)
O=C(/C=C/c1ccccc1)NC(NC(=S)Nc1cccc2cccnc12)C(Cl)(Cl)Cl (stereo unspecified) [salubrinal] (10 µM)	-0.178	108% (inactive)
Cn1ncc2c(N3CCOCC3)nc(-c3cccc(O)c3)nc21 (10 µM)	-0.103	114% (inactive)
N[C@@H](CCC(=O)N[C@@H](CS)C(=O)NCC(=O)O)C(=O)O [glutathione] (10 µM)	-0.0349	108% (inactive)
CNC(=O)O[C@H]1COc2ccc(N3CCN(C4COC4)CC3)cc2[C@@H]1NC(=O)c1ccc(F)cc1 (10 µM)	0.123	95.5% (inactive)
COCCOCCOc1ccc(C2=N[C@@](C)(C(=O)O)CS2)c(O)c1 (10 µM)	0.128	102% (inactive)
C[C@H](N/C(=N/C#N)Nc1cccc2ncccc12)c1ccccc1 (10 µM)	0.0952	98.5% (inactive)
CCn1cc(-c2ccnc3[nH]c(-c4cccc(CN(C)C)c4)cc23)c(-c2ccc(NC(=O)N(C)C)cc2)n1 (0.833333 µM)	-0.185	106% (inactive)
CC(C)C[C@@H](N)C(=O)N[C@H]1C(=O)N[C@@H](CC(N)=O)C(=O)N[C@H]2C(=O)N[C@H]3C(=O)N[C@H](C(=O)N[C@H](C(=O)O)c4cc(O)cc(O)c4-c4cc3ccc4O)[C@H](O)c3ccc(c(Cl)c3)Oc3cc2cc(c3O[C@@H]2O[C@H](CO)[C@@H](O)[C@H](O)[C@H]2O[C@H]2C[C@](C)(N)[C@H](O)[C@H](C)O2)Oc2ccc(cc2Cl)[C@H]1O [norvancomycin] (10 µM)	0.00559	100% (inactive)
COc1cc2c(=O)c(-c3ccc(O)cc3)coc2cc1O [glycitein] (10 µM)	0.00478	110% (inactive)
COc1cc2nc(N3CCN(C(=O)C4CCCO4)CC3)nc(N)c2cc1OC (stereo unspecified) [terazosin] (10 µM)	-0.108	110% (inactive)
CCN(CC)CC(=O)Nc1c(C)cccc1C [lidocaine] (10 µM)	0.0603	100% (inactive)
O.O=[Si]=O.O=[Si]=O.O=[Si]=O.O=[Si]=O.[O]=[Mg].[O]=[Mg].[O]=[Mg] (10 µM)	0.0643	104% (inactive)

SMILES	morphology score [1]	SARS-CoV-2 infection rate [2]
CCCn1c(=O)c2[nH]c(C3CCCC3)nc2n(CCC)c1=O (10 µM)	0.0194	105% (inactive)
CN(C)CC[C@@](O)(c1ccccc1)c1ccccc1Cl [clofedanol] (10 µM)	-0.0705	110% (inactive)
CC(=O)[C@]1(O)Cc2c(O)c3c(c(O)c2[C@@H](O[C@H]2C[C@H](N)[C@H](O)[C@H](C)O2)C1)C(=O)c1ccccc1C3=O [idarubicin] (0.833333 µM)	-0.15	106% (inactive)
CCN(CC)CCOC(=O)C(Cc1cccc2ccccc12)CC1CCCO1 (mixture of isomers) [naftidrofuryl] (10 µM)	0.14	104% (inactive)
CCOC(=O)C1=C[C@@H](OC(CC)CC)[C@H](NC(C)=O)[C@@H](N)C1 [oseltamivir-phosphate] (10 µM)	0.239	85.5% (inactive)
CCCCCCCCCCCCCC[C@@H](O)[C@@H](O)[C@@H](N)CO [phytosphingosine] (10 µM)	-0.0786	108% (inactive)
O=C1[C@H](CC[C@H](O)c2ccc(F)cc2)[C@@H](c2ccc(O)cc2)N1c1ccc(F)cc1 [ezetimibe] (10 µM)	0.142	110% (inactive)
CCN1CCN(C(=O)N[C@@H](C(=O)N[C@@H]2C(=O)N3[C@@H]2SC(C)(C)[C@@H]3C(=O)O)c2ccccc2)C(=O)C1=O [piperacillin] (10 µM)	0.11	96% (inactive)
C=C1C(=O)O[C@@H]2C[C@@]3(C)CCC[C@H](C)C3=C[C@H]12 [alantolactone] (10 µM)	0.304	32% (active)
Cc1onc(-c2ccccc2)c1-c1ccc(S(N)(=O)=O)cc1 [valdecoxib] (10 µM)	-0.0646	98.5% (inactive)
C#CCN1C(C)=C(C(=O)OC)C(c2cccc([N+](=O)[O-])c2)C(C(=O)OCC)=C1C (stereo unspecified) (10 µM)	0.0591	87.5% (inactive)
C=CC(=O)Nc1ccc2ncnc(Nc3cccc(Br)c3)c2c1 (0.833333 µM)	0.0618	90% (inactive)
COC(=O)c1ccc2c(c1)nc(NC(=O)c1ccccc1)n2CCCc1ccccc1 (10 µM)	0.0334	94.5% (inactive)
CN1CCC(=C2c3ccccc3C=Cc3ccccc32)CC1 [cyproheptadine] (0.833333 µM)	0.0226	102% (inactive)
CC(=O)c1c(O)cc(C)oc1=O [dehydroacetic-acid] (10 µM)	0.121	93.5% (inactive)
CC(C)OC(=O)N1CCC(Oc2ncnc3c2cnn3-c2ccc(S(C)(=O)=O)cc2F)CC1 (10 µM)	0.0759	98% (inactive)
CN1CC[C@H](c2c(O)cc(O)c3c(=O)cc(-c4ccccc4Cl)oc23)[C@H](O)C1 [alvocidib] (10 µM)	-0.17	108% (inactive)
O=c1c(-c2ccc(O)cc2)coc2c([C@@H]3O[C@H](CO)[C@@H](O)[C@H](O)[C@H]3O)c(O)ccc12 [kakonein] (10 µM)	-0.0186	103% (inactive)
